According to PubChem BioAssay (Tox21):
Records with an inconclusive call do not appear. Values without a mark were called inactive. Calls of active or inactive are those of the source. Calls follow the shape of the dose curve; as a rule, active = well fitted cell-killing curve with a large enough effect in the repeat runs; inconclusive = weak or mixed curves, or effect the other way; inactive = flat fitted curve, though single readings scatter.

Assay: cAMP Responsive Elements (CRE) small molecule antagonists, cell-based qHTS assay: qHTS cell viability counter screen (AID 2060913); also: nearly all actives have a fitted effect of over 40% in size
Settings: CRE-bla HEK293T viability, CellTiter-Glo luminescence, 5 h; series mostly up to 92.4 µM; viability change, negative = cytotoxic: at the top concentration
Procedure, shortened: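 Cytotoxicity counter screen multiplexed with the CRE-bla antagonist read: HEK293T cells in DMEM with dialyzed FBS and 25 mM HEPES were treated 3 hrs under 0.25 uM final NKH477, then viability measured by CellTiter-Glo luminescence.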
% is scaled to controls: 0 for no effect and ±100 for the full control effect.

Row | SMILES | viability change, negative = cytotoxic | Potency
1 | COc1cc2nc(N3CCN(C(=O)c4ccco4)CC3)nc(N)c2cc1OC | 3.29% [at 18.9 µM] | 
2 | CC(=O)NS(=O)(=O)c1ccc(N)cc1 |  | inactive
3 | CC(=O)Oc1cccc(C)c1 | -1.26% [at 42.5 µM] | 
4 | CCCC(=O)OCC | 0.903% | 
5 | C=CCSSCCC | 5.4% | 
6 | O=C(OCC(O)CO)c1ccccc1Nc1ccnc2c(C(F)(F)F)cccc12 (stereo not drawn) | -3.53% [at 42.5 µM] | 
7 | CCCn1cc[n+](C)c1C | -12.3% | 
8 | NCC1CCCC(CN)C1 (stereo not drawn) | -0.187% | 
9 | CC(C)(C)NC(=O)[C@@H]1CN(Cc2cccnc2)CCN1C[C@@H](O)C[C@@H](Cc1ccccc1)C(=O)N[C@H]1c2ccccc2C[C@H]1O |  | inactive
10 | COc1ccc(NC(C)=O)cc1N |  | inactive
11 | CC(C)=CCC/C(C)=C/CC/C(C)=C/C(=O)OCC(=O)[C@@]1(O)CC[C@H]2[C@@H]3CCC4=CC(=O)C=C[C@]4(C)[C@H]3[C@@H](O)C[C@@]21C | -1.16% [at 42.5 µM] | 
12 | C=CCCCCCCCCC(=O)OCC | 7.97% | 
13 | Clc1nc2ccccc2nc1Cl | 0.495% | 

Assay: cAMP Responsive Elements (CRE) small molecule agonists, cell-based qHTS assay: qHTS cell viability counter screen (AID 2060914); also: nearly all actives have a fitted effect of over 50% in size
Settings: CRE-bla HEK293T viability, CellTiter-Glo luminescence, 5 h; series mostly up to 92.4 µM; activity change, negative = cytotoxicity: at the top concentration
Procedure, shortened: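 In the same wells as the reporter read, viability of CRE-bla HEK 293T cells was quantified by CellTiter-Glo luminescence after a 3 h compound exposure.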

Row | SMILES | Potency | activity change, negative = cytotoxicity
14 | Nc1ccc(O)c(N)c1 | inactive | 
15 | CC1(N)CCC(C(C)(C)N)CC1 (stereo not drawn) |  | 2.26%
16 | CCCN1CCCC[C@H]1C(=O)Nc1c(C)cccc1C |  | -2.61% [at 42.5 µM]
17 | CCCCC(CC)CN (stereo not drawn) |  | -10.5%
18 | CC(C)OC=O | inactive | 
19 | Cc1cc(O)c(C(C)C)cc1Cl | inactive | 
20 | CCC(C)COC(=O)CC(C)C (stereo not drawn) |  | -3.89%
21 | Cc1ccc(-c2ccccc2C#N)cc1 |  | -2% [at 42.5 µM]
22 | CCCC(=O)O | inactive | 
23 | CC(=O)CC(C)(C)C1CCCCC1 |  | 3.17%
24 | CC1OC(=O)C(C)OC1=O (stereo not drawn) |  | 5.96%
25 | CS(=O)(=O)c1ccc([C@@H](C[C@H]2CCC(=O)C2)C(=O)Nc2cnccn2)cc1Cl |  | 4.37%
26 | O=C(O)Cc1ccc2c(c1)C(=O)c1ccccc1CO2 |  | -0.984% [at 42.5 µM]
27 | CCC1(CO)COCOC1 |  | -2.86%
28 | COP(=O)(O)OP(=O)(O)OC |  | -1.8%
29 | COC(C)(C)CCO |  | -0.393%
30 | CCOC(=O)C1=NN(c2ccccc2)C(=O)C1 |  | 0.987%
31 | Cc1cccc(N)n1 |  | 20.6%
32 | Cc1nnc(NS(=O)(=O)c2ccc(N)cc2)s1 | inactive | 
33 | N[C@@H](CCC(=O)O)C(=O)O |  | 9.39%

Row | SMILES | Potency | activity change, negative = cytotoxicity
34 | C=C/C=C/C=C/CCCCC |  | -22.6% [at 18.9 µM]
35 | CCCCCCCCCCCCS(=O)(=O)Cl |  | 8.81% [at 18.9 µM]
36 | CCCCCCCC/C=C\CCCCCCCC(=O)OC[C@@H](O)[C@H]1OC[C@H](O)[C@H]1O |  | -3.12%
37 | c1ccc(-c2ccc(C(c3ccccc3)n3ccnc3)cc2)cc1 (stereo not drawn) |  | -0.754% [at 42.5 µM]
38 | O=C(O)C[C@H](NC(=O)OCc1ccccc1)C(=O)O |  | -3.11%
39 | O=C1NC(=O)c2cc([N+](=O)[O-])ccc21 |  | 5.28%
40 | Cc1cccc(C)c1NC(=O)c1ccccc1C(=O)O |  | -3.18% [at 42.5 µM]
41 | COc1cc2nc(N3CCN(C(=O)c4ccco4)CC3)nc(N)c2cc1OC |  | 4.06% [at 18.9 µM]
42 | CC(=O)NS(=O)(=O)c1ccc(N)cc1 | inactive | 
43 | CC(=O)Oc1cccc(C)c1 |  | -2.91% [at 42.5 µM]
44 | CCCC(=O)OCC |  | 2.42%
45 | C=CCSSCCC |  | 17.7%
46 | O=C(OCC(O)CO)c1ccccc1Nc1ccnc2c(C(F)(F)F)cccc12 (stereo not drawn) |  | -0.399% [at 42.5 µM]
47 | CCCn1cc[n+](C)c1C |  | 5.35%
48 | NCC1CCCC(CN)C1 (stereo not drawn) |  | -9.64%
49 | CC(C)(C)NC(=O)[C@@H]1CN(Cc2cccnc2)CCN1C[C@@H](O)C[C@@H](Cc1ccccc1)C(=O)N[C@H]1c2ccccc2C[C@H]1O | inactive | 
50 | COc1ccc(NC(C)=O)cc1N | inactive | 
51 | CC(C)=CCC/C(C)=C/CC/C(C)=C/C(=O)OCC(=O)[C@@]1(O)CC[C@H]2[C@@H]3CCC4=CC(=O)C=C[C@]4(C)[C@H]3[C@@H](O)C[C@@]21C |  | -13.4% [at 42.5 µM]
52 | C=CCCCCCCCCC(=O)OCC |  | 7.25%
53 | Clc1nc2ccccc2nc1Cl |  | 0.415%
